An excerpt weighted towards active compounds, which were near 1.2% of everything screened.
GALR2 ag – GALR2 (human) receptor agonism | GALR2-expressing cells, agonist activation read-out | activation, % (concentration not given with the values) | 0.48% of 140,000 active | O43603 | AID 803; in the data active = activation above about 5%, passing the limit was not always enough;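 also: 0% = vehicle buffer wells and 100% = reference agonist at full effect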
GALR2 blocker – GALR2 (human) receptor antagonism; 0.39% of 140,000 active; AID 828; GALR2-expressing cells, antagonist mode; inhibition, % at 4 µM; O43603; in the data active = inhibition above about 27%;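 also: cells stimulated with galanin 1-16 at roughly its EC80; 0% = agonist challenge control and 100% = basal control without agonist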
S1P2 agonist – activates the human S1P2 receptor. AID 729. activation, % at 4.5 µM. O95136. 0.46% of 97,000 active. S1P2-expressing cell line, agonist reporter read-out; in the data active = activation above about 16%;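 also: 0% = vehicle low control and 100% = maximal reference agonist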
Target sequence (O95136 whole entry, looked up): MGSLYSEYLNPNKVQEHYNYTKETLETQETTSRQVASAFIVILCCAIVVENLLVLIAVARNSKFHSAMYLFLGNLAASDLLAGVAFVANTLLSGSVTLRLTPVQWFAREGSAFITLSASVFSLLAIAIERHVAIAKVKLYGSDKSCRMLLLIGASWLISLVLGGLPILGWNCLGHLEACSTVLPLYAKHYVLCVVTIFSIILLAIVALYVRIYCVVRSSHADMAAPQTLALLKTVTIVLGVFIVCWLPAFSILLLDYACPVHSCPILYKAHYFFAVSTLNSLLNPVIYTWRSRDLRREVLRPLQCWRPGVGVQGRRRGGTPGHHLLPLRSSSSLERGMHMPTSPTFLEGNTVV
S1P2 antag – S1P2 (human) receptor antagonism. cell-based S1P2 antagonist assay, inhibition at 5 uM. O95136. inhibition, % at 5 µM. 0.21% of 97,000 active; in the data active = inhibition above about 45%;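 also: CRE beta-lactamase reporter cells expressing human S1P2 stimulated with S1P; 0% = agonist at EC80 alone and 100% = agonist plus reference antagonist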
GALR2 ag confirm – GALR2 (human) agonism confirmed; shares compounds with GALR2 ag; GALR2-expressing cells, agonist activation; AID 864; 10% of 460 active; activation, % at 5.6 µM; in the data active = activation above about 8.4%;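 also: 0% = buffer-only vehicle wells and 100% = full reference agonist response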
BLA act counter – activates beta-lactamase reporter in GALR2 agonist counterscreen; CHO NFAT-bla reporter, beta-lactamase FRET activation; activation, % at 5.6 µM; 10% of 460 active; shares compounds with GALR2 ag;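 active = activation above the screen-wide mean activation plus 3 SD, cut at about 8% in these data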;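 also: 0% = DMSO with PBS wells and 100% = thapsigargin positive control wells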
An asterisk follows results filed as active; x = no result given.

SMILES	GALR2 ag	GALR2 blocker	S1P2 agonist	S1P2 antag	others
O=C(CSc1n[nH]c(-c2ccco2)n1)Nc1sc2c(c1C(=O)Nc1ccccc1)CCCC2	-1	-3	-3	-15
CCCCn1c(NC(=O)c2ccccc2)c(C#N)c2nc3ccccc3nc21	16*	2	12	-1	GALR2 ag confirm=6;BLA act counter=14*
O=C(Cc1sc(-c2ccccc2Cl)nc1-c1ccccc1)Nc1ccccc1	26*	-8	-6	6	GALR2 ag confirm=3;BLA act counter=5
CC(=O)c1c(C)[nH]c(C(=O)CSc2nnc(-c3ccc(Cl)cc3)n2CC2CCCO2)c1C (centres undefined)	-1	-2	1	-18
CC1=C(C)CC(C(=O)NNC(=O)c2ccccc2)C(C(=O)O)C1 (centres undefined)	-2	10	-6	8
COCCn1c(C)cc(/C=C2/NC(=O)N(c3ccc(Cl)cc3)C2=O)c1C	7.1*	-8	x	x
N#CNC(=Nc1cccc(F)c1)SCc1cccc(F)c1	-1	-13	x	x
CC1=C(C(=O)Nc2ccc(F)cc2)C(c2ccc(C)o2)C2=C(CC(C)(C)CC2=O)N1 (centres undefined)	-1	0	21*	11
COc1cc(C2=NOC(C(=O)NCc3cccs3)C2)cc(OC)c1OC (centres undefined)	88*	7	-1	-9	GALR2 ag confirm=-1;BLA act counter=-2
Cc1cccc(CC(Cc2nc3ccccc3[nH]2)c2nc3ccccc3[nH]2)c1 (centres undefined)	9	-11	-7	-3	GALR2 ag confirm=15*;BLA act counter=29*
Cc1cccc(NC(=O)c2sc(Cl)nc2-c2ccccc2)c1	-1	3	-2	1
COC(=O)Cn1c(=NC(=O)c2nc3ccccc3s2)sc2cc(S(C)(=O)=O)ccc21	39*	-16	x	x	GALR2 ag confirm=0;BLA act counter=2
CCOc1ccc(NC(=S)NC(=O)c2c(Cl)c(C)nn2C)c([N+](=O)[O-])c1	8.6*	3	x	x	GALR2 ag confirm=1;BLA act counter=2
CCN(CC)c1ccc2c(Cl)cc(=O)oc2c1	9	22	9	47*	GALR2 ag confirm=2;BLA act counter=7
CCOC(=O)c1cc2c(=O)n3ccccc3nc2n(CCCOC)c1=NC(=O)C(C)(C)C	12*	-21	33*	-43
CCOC(=O)c1c(C)nc2sc(C(=O)Nc3ccc(OC)cc3)c(N)c2c1-c1ccc(OC)cc1	-3	-1	-2	-7
CCOC(=O)/C=c1\s/c(=C\c2ccc(C)cc2)c(=O)n1CC(=O)NCc1ccco1	8.2*	3	x	x	GALR2 ag confirm=3;BLA act counter=0
CC(=O)N1CCN(CC(=O)Nc2ccccc2Sc2ccccc2)CC1	0	3	x	x
Cc1sc2c(c1C)c(=O)n(-c1ccc(Cl)cc1)c(=O)n2Cc1cc(=O)n2ccccc2n1	-1	-19	x	x
Cc1ccc(C)c2[nH]c(=O)c(C(c3nnnn3C(C)(C)C)N3CC=C(c4ccc(F)cc4)CC3)cc12 (centres undefined)	-2	-4	x	x
Cc1cc(C(=O)CN2C(=O)c3cccc(N)c3C2=O)c(C)n1Cc1cccs1	8	21	9	0	GALR2 ag confirm=1;BLA act counter=2
Cc1ccc(NC(=O)C2C3CC4OC(=O)C2C4C3)cc1Cl (centres undefined)	38*	1	-7	-10	GALR2 ag confirm=0;BLA act counter=0
CCC(C)n1c(SCC(=O)Nc2cc(C(C)(C)C)nn2-c2ccccc2)nc2ccccc2c1=O (centres undefined)	0	5	x	x
COc1ccc(-c2nsc(C(=O)N(c3ccc(F)cc3)C(C(=O)NC3CCCC3)c3ccc(OC)cc3)c2N)cc1 (centres undefined)	0	-3	x	x
COc1ccc(OCCn2cc(/C=C(\C#N)C(=O)NCc3ccco3)c3ccccc32)cc1	13*	1	x	x	GALR2 ag confirm=4;BLA act counter=3
SMILES	GALR2 ag	GALR2 blocker	S1P2 agonist	S1P2 antag	others
N#C/C(=N\Nc1cc(Cl)cc(Cl)c1)c1nnc2n1CCCCC2	-1	-16	x	x
CCOc1ccc(-c2nnc(NC3=NCCCCC3)o2)cc1	17*	0	-5	-6	GALR2 ag confirm=-1;BLA act counter=-2
Cc1ccc(OCc2nc(-c3ccccn3)n[nH]2)cc1	73*	-2	-2	-12	GALR2 ag confirm=-1;BLA act counter=-2
Cc1ccc(CNC(=O)Cn2cc(C(F)(F)F)ccc2=O)cc1	-2	1	x	x
O=C(CCn1c(=O)c2ccccc2n(CC(=O)NCCC2=CCCCC2)c1=O)NCc1ccco1	86*	15	-8	15	GALR2 ag confirm=-1;BLA act counter=-4
CC(C)NC(=O)c1ccccc1NC(=O)/C=C/c1cccc([N+](=O)[O-])c1	25*	3	x	x	GALR2 ag confirm=11*;BLA act counter=22*
O=C(COC(=O)C1CCN(S(=O)(=O)c2ccccc2C(F)(F)F)CC1)NCc1ccc(F)cc1	-2	-5	x	x
Cn1c(NC(=O)c2ccc(S(=O)(=O)N3CCOCC3)cc2)cc(=O)n(C)c1=O	-1	-6	x	x
COc1ccc(-n2nnnc2S(=O)(=O)CC(=O)N2CCCCC2)cc1	-2	48*	-10	53*
Cc1ccc(S(=O)(=O)Nc2ccc3nc(C)sc3c2)cc1	0	15	-3	6
O=C(Nc1ccc(Br)cc1)c1ccc(N2C(=O)C3CC=C(Cl)CC3C2=O)cc1 (centres undefined)	12*	9	-1	21	GALR2 ag confirm=0;BLA act counter=-4
CC(C)NC(=S)NNC(=O)C12CC3CC(CC(C3)C1)C2	12*	3	-4	-7	GALR2 ag confirm=-1;BLA act counter=-2
O=c1c2ccccc2c(=O)n(Cc2ccccc2)n1Cc1ccccc1	-1	-15	x	x
CN1C(=O)/C(=C/c2ccccc2OCc2cccc(F)c2)NC1=S	146*	-7	-2	-20	GALR2 ag confirm=0;BLA act counter=-3
N#Cc1cc2c(=O)n3ccccc3nc2n(CCCN2CCOCC2)c1=O	8.6*	2	x	x	GALR2 ag confirm=3;BLA act counter=8.2*
C=CCC(Nc1ccccc1)C12C=CC(O1)C(C(=O)OC)=C2C(=O)OC (centres undefined)	0	8	-3	65*
Cc1ccc(C2CC2c2n[nH]c(=S)n2-c2cccc(Cl)c2)cc1 (centres undefined)	-1	-8	x	x
Cc1ccc(C(C)C)c(OCc2ccc(C(=O)N/N=C/c3cccc(O)c3O)cc2)c1	-1	16	x	x
S=c1[nH]nc(-c2cc3c(s2)-c2ccccc2CC3)o1	10	2	9	14	GALR2 ag confirm=2;BLA act counter=5
CS(=O)(=O)NCc1nnc(SCC(=O)NC2CCCCC2)n1-c1ccc(F)cc1	-1	-6	103*	11
CC1=C(C)CC(C(=O)NNC(=O)c2cccc(Cl)c2)C(C(=O)O)C1 (centres undefined)	8.2*	6	x	x	GALR2 ag confirm=-1;BLA act counter=-1
O=C(O)CC1(c2ccccc2)C(=O)c2ccccc2C1=O	10*	21	x	x	GALR2 ag confirm=-2;BLA act counter=-3
COc1cc(C2NC(=O)C(C#N)=C(S)N2c2ccc(C)cc2)ccc1OC(C)C (centres undefined)	91*	-8	-3	-6	GALR2 ag confirm=-1;BLA act counter=-2
Cc1c(Cl)c([N+](=O)[O-])nn1CC(=O)NC12CC3CC(CC(C3)C1)C2	38*	-18	-2	-20	GALR2 ag confirm=0;BLA act counter=0
O=c1ccn(-c2cccc(C(F)(F)F)c2)nc1-c1ccn(-c2ccccc2)n1	-1	3	25*	-27
SMILES	GALR2 ag	GALR2 blocker	S1P2 agonist	S1P2 antag	others
CC(=O)c1ccc2c3c(cccc13)C(=O)N(c1c(C)nn(C)c1C)C2=O	20*	-2	-3	-9	GALR2 ag confirm=-1;BLA act counter=-1
CCOC(=O)c1[nH]c2ccc(Cl)cc2c1NC(=O)/C=C/c1ccc2c(c1)OCO2	14*	-5	x	x	GALR2 ag confirm=8.5*;BLA act counter=2
Nc1ccccc1-c1nnc(-c2ccc(-c3ccccc3)cc2)o1	4	-7	20*	-7
Fc1ccc(/C=C2\CCCC3=C2Nc2ncnn2C3c2ccc(F)cc2)cc1 (centres undefined)	0	8	-12	17
COc1cccc(CNC(=O)CN(c2cc(C)cc(C)c2)S(=O)(=O)c2c(C)noc2C)c1	-1	7	109*	14
COC(=O)Cc1c(C)c2cc(Cl)c(OC(=O)c3ccco3)cc2oc1=O	13*	13	5	-13	GALR2 ag confirm=1;BLA act counter=3
COCCCn1c(SCC(=O)Nc2nnc(C)s2)nnc1-c1ccoc1C	-3	-10	-7	4
